# Laboratory results as given in the supplement of paper PMC10646978.
# ± gives the standard deviation.
# Key:
# Conditions in all cases: modulator concentration 10 µM
# [1] = test system: RAW-Dual (murine macrophage reporter line); assay: NF-kB reporter (SEAP) activity fold change vs agonist alone; higher = enhanced NF-kB activity
# Method in brief: (§1)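 In 384-well plates holding 50 000 RAW-Dual murine macrophage reporter cells per well, compound at 10 μM final was pre-incubated for 1 hour at 37 °C, after which a PRR agonist was added overnight. Supernatant SEAP read with QUANTI-Blue at 620 nm absorbance reported NF-κB, and Lucia luciferase read with QUANTI-Luc luminescence reported IRF. Fold change values come from dividing each reporter signal by the mean of agonist-only control wells on the same plate, averaged over replicate plates with propagated errors.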
# [2] = test system: RAW-Dual (murine macrophage reporter line); assay: IRF reporter (Lucia luciferase) activity fold change vs agonist alone; higher = enhanced IRF activity
# Method in brief: as §1
# [3] = test system: RAW-Dual (murine macrophage reporter line); assay: viability score (confluency relative to resting cells, overnight) (fraction); higher = more viable, active = viable (0.7 or more)
# Method in brief: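 In 384-well plates, RAW-Dual macrophages received compound at a final 10 μM overnight. Two confluency masks were then made with IncuCyte software from IncuCyte images of all imaged wells. The viability score is defined as confluency relative to resting cells. Passing the cutoff required both masks to lie above 70% of resting cells.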
# [4] = agonist: CpG ODN 1826 0.5 ug/mL
SMILES,"NF-kB reporter [1, 4]",NF-kB reporter ([1]; agonist: LPS 0.1 ug/mL),NF-kB reporter ([1]; agonist: MPLA […]),IRF reporter ([2]; agonist: 3'3'-cGAMP 10 ug/mL),IRF reporter ([2]; agonist: LPS 0.1 ug/mL),IRF reporter ([2]; agonist: MPLA […]),viability score [3]
Brc1ccc2[nH]cc(-c3nnc4ccc5ccccc5n34)c2c1,0.644 ± 0.051,0.877 ± 0.042,1.7 ± 0.35,0.971 ± 0.051,1.4 ± 0.1,2.08 ± 0.22,0.973 (active)
CC(C)NCC(O)COc1ccc(CCOCC2CC2)cc1 (stereo not given),0.927 ± 0.09,1.02 ± 0.1,1.06 ± 0.04,0.907 ± 0.073,0.897 ± 0.029,0.764 ± 0.098,1 (active)
COc1cccc2c1C(=O)c1c(O)c3c(c(O)c1C2=O)C[C@@](O)(C(C)=O)C[C@@H]3O[C@H]1C[C@H](N)[C@H](O)[C@H](C)O1 [Prestw-487],0.0705 ± 0.0054,0.0667 ± 0.019,0.095 ± 0.0092,0.0214 ± 0.0026,0.024 ± 0.0063,0.0245 ± 0.0067,0.325 (inactive)
Br.C=CCn1c(=N)n(CC(=O)c2cccc([N+](=O)[O-])c2)c2ccccc21,0.571 ± 0.058,0.997 ± 0.057,0.905 ± 0.062,1.13 ± 0.064,1.16 ± 0.099,0.973 ± 0.2,1.01 (active)
Cc1ccc(S(=O)(=O)n2cnc3ccccc32)cc1,1.11 ± 0.091,1.04 ± 0.071,1.02 ± 0.041,0.861 ± 0.12,1.07 ± 0.09,0.993 ± 0.14,0.998 (active)
Cn1nccc1C(=O)N1CCC(O)(C(F)(F)F)CC1,1.22 ± 0.29,0.996 ± 0.082,1.01 ± 0.078,0.92 ± 0.033,1.14 ± 0.13,1.3 ± 0.19,0.997 (active)
CN1CCN(C(=O)CN2C(=O)c3cccc4cccc(c34)C2=O)CC1,0.881 ± 0.082,0.981 ± 0.061,0.88 ± 0.091,0.971 ± 0.026,1.21 ± 0.19,0.967 ± 0.26,1.01 (active)
CSc1nnc2c(n1)[nH]c1c(C)cccc12,1.01 ± 0.082,0.931 ± 0.096,0.904 ± 0.098,0.989 ± 0.066,1.31 ± 0.25,1.42 ± 0.33,1.02 (active)
COc1ccc(C(=O)C=Cc2cc(OC)c(OC)cc2OC)c(OC)c1,0.958 ± 0.24,0.902 ± 0.13,0.839 ± 0.067,0.506 ± 0.013,1.15 ± 0.16,1.06 ± 0.17,1 (active)
COc1ccc(S(=O)(=O)N2CCC(c3ccccc3)S(=O)(=O)CC2)cc1Cl (stereo not given),0.831 ± 0.2,1.08 ± 0.082,0.978 ± 0.065,0.708 ± 0.024,1 ± 0.15,1.21 ± 0.32,0.999 (active)
CC(=O)Oc1ccc2c(c1)c(C(C)=O)c(C)n2C,0.859 ± 0.071,0.972 ± 0.1,0.963 ± 0.091,0.783 ± 0.028,1.13 ± 0.15,1.27 ± 0.25,1.02 (active)
O=c1ccn([C@@H]2O[C@H](CO)[C@@H](O)[C@H]2O)c(=O)[nH]1,1.05 ± 0.087,0.912 ± 0.045,1.05 ± 0.059,1.09 ± 0.066,0.985 ± 0.032,0.919 ± 0.1,0.998 (active)
Nc1nc(N)nc(-c2cc(Cl)ccc2Cl)n1,0.906 ± 0.22,1 ± 0.052,1.05 ± 0.093,0.946 ± 0.052,1.18 ± 0.32,1.08 ± 0.17,0.986 (active)
CCOC(=O)C1=C(C)N(CC(C)C)C(=O)C1=Cc1cccc(Br)c1,1.05 ± 0.11,1.04 ± 0.069,0.869 ± 0.051,0.909 ± 0.03,0.963 ± 0.082,1.19 ± 0.2,0.992 (active)
Cc1cc(C)nc(NS(=O)(=O)c2ccc(NC(=O)C=Cc3cccc4ccccc34)cc2)n1,1.14 ± 0.091,1.14 ± 0.083,1.17 ± 0.091,0.248 ± 0.026,1.21 ± 0.12,1.04 ± 0.17,0.956 (active)
Cc1ccccc1C(OCCN(C)C)c1ccccc1.O=C(O)CC(O)(CC(=O)O)C(=O)O (stereo not given),1.35 ± 0.36,1.34 ± 0.23,2.11 ± 1,0.582 ± 0.024,1.51 ± 0.14,1.25 ± 0.12,0.981 (active)
CCCCc1oc2ccccc2c1C(=O)c1cc(I)c(OCCN(CC)CC)c(I)c1.Cl,0.471 ± 0.038,0.988 ± 0.12,1.83 ± 0.34,0.55 ± 0.033,1.6 ± 0.12,1.77 ± 0.15,1 (active)
Cc1cccc(Cn2c(=O)c3nscc3n(Cc3ccc(F)c(F)c3)c2=O)c1,1.14 ± 0.099,1.09 ± 0.087,1.21 ± 0.11,0.997 ± 0.048,1.01 ± 0.093,0.899 ± 0.22,0.995 (active)
COc1ccc([N+](=O)[O-])cc1NC(=O)c1ccccc1SC,0.656 ± 0.079,0.705 ± 0.14,0.88 ± 0.086,0.945 ± 0.031,1.03 ± 0.23,1.17 ± 0.33,0.987 (active)
Cc1nnsc1C(=O)Nc1ccccc1C(F)(F)F,1.1 ± 0.084,0.954 ± 0.077,1 ± 0.048,0.969 ± 0.039,0.993 ± 0.11,0.929 ± 0.15,1 (active)
CCC(=O)Nc1ccc(S(=O)(=O)N2CCC(Oc3ncnc(CC)c3F)C2)c(C)c1 (stereo not given),1 ± 0.043,1.06 ± 0.087,1.2 ± 0.083,0.919 ± 0.055,1.24 ± 0.21,1.34 ± 0.4,0.992 (active)
COc1cc(OC)cc(C(=O)N2CCN(c3ccc(Nc4cccc(C)n4)nn3)CC2)c1,0.54 ± 0.042,0.981 ± 0.081,1.01 ± 0.029,0.904 ± 0.039,0.951 ± 0.096,1.12 ± 0.2,0.996 (active)
CCNC1(C(N)=O)CCN(c2ncnc3c2nc(-c2ccccc2Cl)n3-c2ccc(Cl)cc2)CC1.Cl,1.24 ± 0.11,0.479 ± 0.038,0.674 ± 0.036,0.19 ± 0.0086,0.464 ± 0.13,0.484 ± 0.12,0.688 (inactive)
O=C(NCCCc1cnc2ncnn2c1)c1cccc2ccccc12,0.88 ± 0.039,0.857 ± 0.071,1.06 ± 0.059,1.02 ± 0.057,1.23 ± 0.14,1.45 ± 0.39,0.98 (active)
COc1ccc(C=NN2CCN(C)CC2)c(OC)c1,0.84 ± 0.065,0.95 ± 0.047,1.04 ± 0.09,0.914 ± 0.056,1.25 ± 0.08,1.33 ± 0.11,1.01 (active)
